Consider seven sequences from publication PMC7862700, “An all-to-all approach to the identification of sequence-specific readers for epigenetic DNA modifications on cytosine”.

Holding throughout (experiment): DAPPL (digital affinity profiling via proximity ligation, sequencing); 10 mM Tris-HCl pH 7.5, 50 mM NaCl, 1 mM DTT, 4% glycerol, room temperature, 30 min; GST-TFs on glutathione beads, 16-mer random dsDNA library, 0.1% formaldehyde crosslink after washing; high values mean tight binding
Common to all, as to details: protein: recombinant; tags: N-terminal GST; dsDNA, one strand shown

For experiment [1], the target named is T1, FLI1 (Homo sapiens, UniProt Q01543 1-452).
T1 sequence: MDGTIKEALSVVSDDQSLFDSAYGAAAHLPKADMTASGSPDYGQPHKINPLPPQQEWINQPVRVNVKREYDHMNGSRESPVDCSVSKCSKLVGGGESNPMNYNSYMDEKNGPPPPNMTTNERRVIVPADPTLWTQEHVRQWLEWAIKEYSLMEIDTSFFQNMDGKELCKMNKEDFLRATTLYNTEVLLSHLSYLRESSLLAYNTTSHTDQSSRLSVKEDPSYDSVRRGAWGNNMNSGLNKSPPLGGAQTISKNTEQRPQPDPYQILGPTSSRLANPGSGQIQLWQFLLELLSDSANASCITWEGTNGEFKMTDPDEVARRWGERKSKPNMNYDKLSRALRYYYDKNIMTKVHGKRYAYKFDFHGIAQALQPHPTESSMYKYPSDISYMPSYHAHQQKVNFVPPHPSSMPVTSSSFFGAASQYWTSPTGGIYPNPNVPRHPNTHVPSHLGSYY
The gist of the method:
(§1)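 Pools were built from human transcription factors expressed in yeast as GST fusions, captured on glutathione beads and DNA-barcoded, along with a tag-only sample. Incubation with 200 nmole of a 16-mer random double-stranded DNA library lasted 30 min at room temperature in Tris/NaCl/DTT/glycerol buffer, and was followed by washing, 0.1% formaldehyde crosslinking, proximity ligation, PCR amplification and Illumina NextSeq500 sequencing. Binding signal is the quotient of each hexamer's read frequency for a factor and its frequency for the tag-only sample.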

For experiment [2], the target named is T2, ELK1 (Homo sapiens, UniProt P19419 1-428).
T2 sequence: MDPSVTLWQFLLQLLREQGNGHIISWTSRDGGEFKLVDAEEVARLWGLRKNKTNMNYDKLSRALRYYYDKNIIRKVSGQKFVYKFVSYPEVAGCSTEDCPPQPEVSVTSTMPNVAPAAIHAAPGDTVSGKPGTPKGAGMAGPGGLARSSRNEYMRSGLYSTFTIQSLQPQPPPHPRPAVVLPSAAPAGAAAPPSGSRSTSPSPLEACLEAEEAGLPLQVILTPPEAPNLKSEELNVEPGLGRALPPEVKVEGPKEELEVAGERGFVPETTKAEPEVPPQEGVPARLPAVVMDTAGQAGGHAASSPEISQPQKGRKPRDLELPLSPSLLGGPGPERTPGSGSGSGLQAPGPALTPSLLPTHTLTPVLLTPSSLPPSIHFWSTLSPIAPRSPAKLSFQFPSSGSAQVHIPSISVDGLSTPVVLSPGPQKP
An outline of the steps:
as §1

Experiment [3] deals with T3, GABPA (Homo sapiens, UniProt Q06546 1-454).
T3 sequence: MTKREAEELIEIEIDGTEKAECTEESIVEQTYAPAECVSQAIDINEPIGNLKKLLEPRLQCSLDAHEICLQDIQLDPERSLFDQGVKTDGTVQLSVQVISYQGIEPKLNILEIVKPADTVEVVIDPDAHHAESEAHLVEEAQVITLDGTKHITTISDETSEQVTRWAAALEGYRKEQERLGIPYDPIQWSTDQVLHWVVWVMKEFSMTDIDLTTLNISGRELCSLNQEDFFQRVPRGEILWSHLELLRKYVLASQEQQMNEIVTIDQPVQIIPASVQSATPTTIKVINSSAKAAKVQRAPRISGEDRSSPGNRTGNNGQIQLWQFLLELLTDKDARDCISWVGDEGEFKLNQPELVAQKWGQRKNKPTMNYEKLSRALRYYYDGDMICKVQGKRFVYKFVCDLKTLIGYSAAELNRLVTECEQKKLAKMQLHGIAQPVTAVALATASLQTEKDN
An outline of the steps: as §1

For experiment [4], the target named is T4, ERG (Homo sapiens, UniProt P11308 1-479).
T4 sequence: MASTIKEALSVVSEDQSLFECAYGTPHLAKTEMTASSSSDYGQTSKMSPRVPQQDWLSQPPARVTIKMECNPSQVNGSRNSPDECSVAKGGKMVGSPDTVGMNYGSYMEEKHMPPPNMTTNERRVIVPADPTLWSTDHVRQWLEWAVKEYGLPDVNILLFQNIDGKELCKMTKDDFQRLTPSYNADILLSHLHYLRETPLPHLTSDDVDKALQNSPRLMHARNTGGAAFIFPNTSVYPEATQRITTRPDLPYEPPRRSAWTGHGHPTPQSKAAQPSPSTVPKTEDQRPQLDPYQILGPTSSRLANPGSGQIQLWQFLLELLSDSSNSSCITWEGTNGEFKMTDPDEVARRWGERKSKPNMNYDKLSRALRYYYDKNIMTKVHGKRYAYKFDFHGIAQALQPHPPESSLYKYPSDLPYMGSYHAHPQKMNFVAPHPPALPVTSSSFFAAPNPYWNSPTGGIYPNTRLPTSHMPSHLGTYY
The gist of the method:
as §1

For experiment [5], the target named is ELF1 (Homo sapiens, UniProt P32519 1-619). The gist of the method: as §1
Experiment [6] has as its target T5, EHF (Homo sapiens, UniProt Q9NZC4 1-300).
T5 sequence: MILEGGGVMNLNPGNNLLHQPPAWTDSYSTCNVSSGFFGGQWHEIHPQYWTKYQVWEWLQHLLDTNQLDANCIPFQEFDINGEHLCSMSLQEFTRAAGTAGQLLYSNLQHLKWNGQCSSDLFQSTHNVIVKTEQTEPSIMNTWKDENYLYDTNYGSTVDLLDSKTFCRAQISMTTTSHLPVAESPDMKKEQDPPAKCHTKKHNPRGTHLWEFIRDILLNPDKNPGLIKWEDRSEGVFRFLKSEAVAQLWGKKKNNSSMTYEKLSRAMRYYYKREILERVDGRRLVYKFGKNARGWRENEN
An outline of the steps: as §1

In experiment [7] the target is SPI1 (Homo sapiens, UniProt P17947 1-270). The gist of the method: as §1
Experiment [8] addresses SPIB (Homo sapiens, UniProt Q01892 1-262). An outline of the steps: as §1
Experiment [9] deals with T6, ELK3 (Homo sapiens, UniProt P41970 1-407).
T6 sequence: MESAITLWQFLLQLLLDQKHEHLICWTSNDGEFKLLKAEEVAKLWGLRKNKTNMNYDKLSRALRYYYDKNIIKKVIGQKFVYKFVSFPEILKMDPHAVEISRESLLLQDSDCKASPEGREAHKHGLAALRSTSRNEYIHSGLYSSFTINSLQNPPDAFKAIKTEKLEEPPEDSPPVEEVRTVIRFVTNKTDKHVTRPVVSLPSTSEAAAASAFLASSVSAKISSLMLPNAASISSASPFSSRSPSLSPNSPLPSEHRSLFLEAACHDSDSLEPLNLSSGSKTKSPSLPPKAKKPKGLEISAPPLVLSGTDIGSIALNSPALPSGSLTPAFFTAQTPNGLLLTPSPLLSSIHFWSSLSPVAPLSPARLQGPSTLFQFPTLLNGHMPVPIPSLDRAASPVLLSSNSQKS
An outline of the steps: as §1

Chain of ELF1 (P32519 whole entry): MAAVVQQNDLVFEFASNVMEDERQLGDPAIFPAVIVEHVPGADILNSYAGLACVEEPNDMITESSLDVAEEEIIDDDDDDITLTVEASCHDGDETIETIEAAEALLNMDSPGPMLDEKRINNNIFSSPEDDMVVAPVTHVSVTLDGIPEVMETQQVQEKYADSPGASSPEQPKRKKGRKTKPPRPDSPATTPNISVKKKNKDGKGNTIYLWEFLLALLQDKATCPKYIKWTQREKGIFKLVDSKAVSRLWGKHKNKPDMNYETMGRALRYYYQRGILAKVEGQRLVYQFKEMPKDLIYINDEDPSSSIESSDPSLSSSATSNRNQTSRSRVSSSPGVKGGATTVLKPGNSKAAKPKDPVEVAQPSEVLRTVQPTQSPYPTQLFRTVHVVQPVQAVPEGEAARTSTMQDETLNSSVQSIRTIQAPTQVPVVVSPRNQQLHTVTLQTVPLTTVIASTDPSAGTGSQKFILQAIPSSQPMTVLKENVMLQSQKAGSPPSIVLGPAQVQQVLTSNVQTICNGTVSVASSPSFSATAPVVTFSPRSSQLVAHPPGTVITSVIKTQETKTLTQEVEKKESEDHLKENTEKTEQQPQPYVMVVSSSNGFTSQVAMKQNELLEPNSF
Chain of SPIB (Q01892 whole entry): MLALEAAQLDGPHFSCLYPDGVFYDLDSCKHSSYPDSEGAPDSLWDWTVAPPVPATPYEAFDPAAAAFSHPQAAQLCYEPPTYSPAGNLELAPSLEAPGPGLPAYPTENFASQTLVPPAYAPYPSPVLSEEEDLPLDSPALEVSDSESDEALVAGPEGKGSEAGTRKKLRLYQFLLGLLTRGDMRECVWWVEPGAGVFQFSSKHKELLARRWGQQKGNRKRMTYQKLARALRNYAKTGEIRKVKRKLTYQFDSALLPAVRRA

Regarding TGAATT, the binding signal in experiment [1] was 1.15 fold enrichment (6-mer frequency, TF over GST control); in experiment [2], 1.09 fold enrichment (6-mer frequency, TF over GST control); in experiment [3] it was 1.19 fold enrichment (6-mer frequency, TF over GST control); in experiment [4], 1.17 fold enrichment (6-mer frequency, TF over GST control); in experiment [5] it was 1.1 fold enrichment (6-mer frequency, TF over GST control); in [6], 1.17 fold enrichment (6-mer frequency, TF over GST control). Also, the binding signal in [7] is 1.22 fold enrichment (6-mer frequency, TF over GST control); in experiment [8], 1.19 fold enrichment (6-mer frequency, TF over GST control); in [9], 1.06 fold enrichment (6-mer frequency, TF over GST control).
With TGAACA, the binding signal in experiment [1] was 1.25 fold enrichment (6-mer frequency, TF over GST control); in experiment [2], 1.23 fold enrichment (6-mer frequency, TF over GST control); in experiment [3], 1.18 fold enrichment (6-mer frequency, TF over GST control); in experiment [4], 1.21 fold enrichment (6-mer frequency, TF over GST control); in experiment [5], 1.26 fold enrichment (6-mer frequency, TF over GST control); in experiment [6], 1.27 fold enrichment (6-mer frequency, TF over GST control). Also, the binding signal in [7] was 1.14 fold enrichment (6-mer frequency, TF over GST control); in experiment [8], 1.23 fold enrichment (6-mer frequency, TF over GST control); in experiment [9] it was 1.33 fold enrichment (6-mer frequency, TF over GST control).
Regarding GCACTA, the binding signal in experiment [1] is 1.18 fold enrichment (6-mer frequency, TF over GST control); in experiment [2] it was 1.2 fold enrichment (6-mer frequency, TF over GST control); in [3] it was 1.23 fold enrichment (6-mer frequency, TF over GST control); in experiment [4] it was 1.11 fold enrichment (6-mer frequency, TF over GST control); in [5] it was 1.16 fold enrichment (6-mer frequency, TF over GST control); in experiment [6], 1.21 fold enrichment (6-mer frequency, TF over GST control). For the same sequence, the binding signal in [7] is 1.19 fold enrichment (6-mer frequency, TF over GST control); in experiment [8], 1.3 fold enrichment (6-mer frequency, TF over GST control); in experiment [9] it was 1.23 fold enrichment (6-mer frequency, TF over GST control).
As for TCTTTG, the binding signal in experiment [1] is 1.18 fold enrichment (6-mer frequency, TF over GST control); in experiment [2] it was 1.18 fold enrichment (6-mer frequency, TF over GST control); in experiment [3] it was 1.2 fold enrichment (6-mer frequency, TF over GST control); in experiment [4] it was 1.25 fold enrichment (6-mer frequency, TF over GST control); in experiment [5], 1.25 fold enrichment (6-mer frequency, TF over GST control); in experiment [6], 1.21 fold enrichment (6-mer frequency, TF over GST control). In addition, the binding signal in experiment [7] was 1.21 fold enrichment (6-mer frequency, TF over GST control); in [8] it was 1.05 fold enrichment (6-mer frequency, TF over GST control); in [9] it was 1.31 fold enrichment (6-mer frequency, TF over GST control).
With AAATAC, the binding signal is 1.3 fold enrichment (6-mer frequency, TF over GST control) in experiment [1]; 1.27 fold enrichment (6-mer frequency, TF over GST control) in experiment [2]; 1.43 fold enrichment (6-mer frequency, TF over GST control) in experiment [3]; 1.43 fold enrichment (6-mer frequency, TF over GST control) in [4]; 1.36 fold enrichment (6-mer frequency, TF over GST control) in experiment [5]; 1.39 fold enrichment (6-mer frequency, TF over GST control) in [6]. Also, the binding signal in experiment [7] was 1.41 fold enrichment (6-mer frequency, TF over GST control); in experiment [8], 1.36 fold enrichment (6-mer frequency, TF over GST control); in experiment [9], 1.37 fold enrichment (6-mer frequency, TF over GST control).
As to TCTCCA, the binding signal is 1.52 fold enrichment (6-mer frequency, TF over GST control) in [1]; 1.46 fold enrichment (6-mer frequency, TF over GST control) in [2]; 1.56 fold enrichment (6-mer frequency, TF over GST control) in [3]; 1.37 fold enrichment (6-mer frequency, TF over GST control) in experiment [4]; 1.43 fold enrichment (6-mer frequency, TF over GST control) in experiment [5]; 1.55 fold enrichment (6-mer frequency, TF over GST control) in experiment [6]. Further, the binding signal in experiment [7] is 1.57 fold enrichment (6-mer frequency, TF over GST control); in experiment [8], 1.44 fold enrichment (6-mer frequency, TF over GST control); in experiment [9] it was 1.59 fold enrichment (6-mer frequency, TF over GST control).
For ATACAT, the binding signal in experiment [1] was 1.31 fold enrichment (6-mer frequency, TF over GST control); in [2] it was 1.15 fold enrichment (6-mer frequency, TF over GST control); in [3], 1.25 fold enrichment (6-mer frequency, TF over GST control); in [4], 1.34 fold enrichment (6-mer frequency, TF over GST control); in experiment [5], 1.24 fold enrichment (6-mer frequency, TF over GST control); in experiment [6], 1.21 fold enrichment (6-mer frequency, TF over GST control). The binding signal is 1.2 fold enrichment (6-mer frequency, TF over GST control) in [7]; 1.26 fold enrichment (6-mer frequency, TF over GST control) in experiment [8]; 1.32 fold enrichment (6-mer frequency, TF over GST control) in experiment [9].
